# PubChem BioAssay (NCI)
# This is part of a sample that, as a whole, favours compounds with a hit. Of some 83,000 tested, about 20% had one in any assay.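 Cell lines were cultured in 96-well plates, exposed to a single compound concentration, and assessed for percent growth 48 hours later.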 Values without a mark were called inactive. Calls of active or inactive are those of the source. How the source made its calls: active means growth percent below 10; inactive means the rest.
# Key:
# Experiment in all cases: NCI-60 one-dose screen, 48 h (100 = growth as untreated, 0 = no growth, -100 = all killed)
# Details in all cases: 10 µM unless noted
# [1] = tested on: NCI-H23 lung
# [2] = tested on: NCI-H226 lung
# [3] = tested on: NCI-H322M lung
# [4] = tested on: HOP-62 NSCLC
# [5] = tested on: NCI-H460 lung
# [6] = tested on: HOP-92 NSCLC
# [7] = tested on: NCI-H522 lung
# [8] = tested on: A549/ATCC NSCLC
# [9] = tested on: 786-0 renal
# [10] = tested on: COLO 205 colon
# [11] = tested on: DU-145 prostate
# [12] = tested on: K-562 leukemia
# [13] = tested on: MALME-3M melanoma
# [14] = tested on: MDA-MB-231 breast
# [15] = tested on: RXF 393 renal
# [16] = tested on: SF-268 CNS
# [17] = tested on: SF-295 CNS
# [18] = tested on: SF-539 CNS
# [19] = tested on: M14 melanoma
SMILES,growth [1],growth [2],growth [3],growth [4],growth [5],growth [6],growth [7],growth [8],growth [9],growth [10],growth [11],growth [12],growth [13],growth [14],growth [15],growth [16],growth [17],growth [18],growth [19]
COc1cc(C(=O)CCCl)ccc1O,91.8%,88.9%,106%,112%,106%,95.6%,-24.2% (active),102%,106%,109%,107%,97.4%,88.7%,94.3%,98.2%,96.1%,100%,94.7%,111%
O=C(/C=C/CN1CCOCC1)Nc1cc2c(Nc3cccc(Cl)c3F)ncnc2cc1OCCOC(F)F,85.4%,80.1%,4.9% (active),70.5%,93%,18.9%,6.03% (active),52.7%,53.4%,95.1%,49.5%,76%,64.4%,68.6%,68.4%,65.2%,81.2%,81.4%,94.3%
CCCCCCOc1ccc(C2(Cl)c3ccccc3N(C)c3ccccc32)cc1,24.5%,29.5%,57.1%,82.4%,-25.7% (active),83.1%,55.4%,47.1%,47.2%,61.7%,55.7%,48.8%,-21.5% (active),32.7%,57%,49.5%,28.9%,89.3%,12.9%
COc1ccccc1OCC(=O)Nc1sc2c(c1C(N)=O)CCC2,114%,80.7%,105%,49.7%,25.6%,2.69% (active),84.1%,85.8%,75.1%,86.1%,58.4%,52.5%,91.9%,92.1%,48.1%,43.7%,15.2%,59.6%,66.4%
O=C1CCC/C=C\C[C@H]2C=CC(=O)/C2=C/C[C@H](C/C=C\CC(F)(F)F)O1,-8.61% (active),8.07% (active),17.5%,-11.7% (active),-30.5% (active),-24.4% (active),-50.8% (active),1.72% (active),-73.9% (active),-44.4% (active),-3.69% (active),3.68% (active),-12% (active),17.7%,-85.4% (active),-1.48% (active),-19.7% (active),-40.1% (active),-15.2% (active)
CCSc1nnc(NC(=O)Cc2ccc(Cl)cc2)s1,99.1%,104%,112%,102%,123%,89.4%,107%,106%,100%,108%,105%,89.4%,105%,114%,20.6%,110%,98.3%,97.4%,107%
